# ± gives the standard deviation.
# Test system: OVCAR-3-derived ovarian cancer stem-like cells (spheroids)
# Assay: cell growth relative to untreated control; higher = more growth (less inhibition)
# Details: 2.29 µM; 96 h
# Outline: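 Stem-like cells derived from OVCAR-3 spheroids were dissociated with trypsin and seeded at 50,000 cells/mL in stem cell medium in ultra-low attachment 96-well plates, then preincubated for 24 h. Each compound was added at 2.29 uM to 4 replicate wells and left for 96 h at 37°C, 5% CO2. Viability came from TOX8 resazurin fluorescence (ex 560/em 590 nm) read after 4 h. Percent growth was expressed relative to untreated wells, after blank subtraction and removal of outliers by the Grubbs test.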
row,SMILES,cell growth [%]
1,CC1=CC(C)(C)N=C2SC(c3ccc(N)cc3)=NN12,112 ± 28
2,CC(C)CC(NC(=O)OCc1ccccc1)C(=O)NC(Cc1ccccc1)C(=O)CCl (stereo not drawn),92.9 ± 35
3,Oc1cc(-n2cccn2)c(O)cc1-n1cccn1,103 ± 13
4,COC(=O)/C(=N\NC(=O)c1ccccc1O)C(C#N)c1ccccc1 (stereo not drawn),99.9 ± 33
5,COc1cc(/C=C(\C)c2ccc3c(c2)OCO3)cc(OC)c1OC,162 ± 21
6,Nc1ccc(S(=O)(=O)Nc2cnc3c(Cl)cccc3n2)cc1,100 ± 15
7,O=[N+]([O-])c1ccc(-c2cn(-c3ccc(Cl)cc3)cn2)cc1,106 ± 23
8,Cc1cc(-c2nc3ccccc3s2)ccc1N,73.6 ± 9
9,O=[N+]([O-])c1cc(-c2nc(=S)[nH][nH]2)ccc1O,98.5 ± 14
10,CNc1nc(N(C)C)nc(N(C)C)n1,89.9 ± 20
11,C=C1C(=O)O[C@@H]2/C=C(/C)C(=O)C[C@H]3OC(C)(C)O[C@]3(C)C[C@@H](OC(=O)/C(C)=C\C)[C@@H]12,90.5 ± 31
12,CC(C)C(C)C=CC(C)C1CCC2C3=CC=C4CC(O)CCC4(C)C3CCC21C (stereo not drawn),97.6 ± 23
13,NC1=NCN([C@@H]2O[C@H](CO)[C@@H](O)[C@H]2O)C(=O)N1,85.8 ± 11
14,COC1OC(COCc2ccc(Cl)cc2)C(OCc2ccc(Cl)cc2)C1O (stereo not drawn),110 ± 26
15,O=C(NCCCCCCCCNC(=O)c1cccc2ccccc12)c1cccc2ccccc12,80.8 ± 18
16,COC1=C(N)C(=O)c2nc(C)ccc2C1=O,125 ± 79
17,C[CH2][Ge]([CH2]C)([CH2]C)[O]C(=O)CCC(=O)[O][Ge]([CH2]C)([CH2]C)[CH2]C,110 ± 7.5
18,Cc1nc(Nc2ccc(Cl)c(Cl)c2)sc1C(/C=C/c1ccc2c(c1)OCO2)=N/Nc1ccc([N+](=O)[O-])cc1[N+](=O)[O-],101 ± 15
